# Source: PubChem
# Most compounds without a hit are left out; they make up all but 3.6% or so of the library.
# Pf apPOL block: Pf-apPOL DNA polymerase inhibition. inhibition, % at 10 µM. Recombinant Pf-apPOL, molecular beacon fluorescence, 1.5 h. 0.25% of 210,000 active. AID 1794808
# mHTT-CaM PPI inh: inhibitors of human mutant huntingtin-calmodulin interaction | P42858 | AlphaScreen His-mHTT/GST-CaM binding, luminescence | inhibition, % at 15 µM | 3.6% of 190,000 active | AID 1671202;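 note: 0% = both proteins with DMSO and 100% = one protein alone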
# * = called active by the depositor; / = no result shown. Cut-off read from the data, not from the text of the source: active = inhibition above about 50%; inactive = the rest.
SMILES,Pf apPOL block,mHTT-CaM PPI inh
CCCc1c(C)c2cc3c(-c4ccccc4)coc3cc2oc1=O,19,8
Cc1ccc(C(=O)N2CCc3c(c(C(=O)NCc4ccccc4)nn3C)C2)cc1,-2,75*
CC(=O)Nc1c2c(nn1-c1ccc(F)cc1)CS(=O)C2 (centres undefined),0,2
CCn1nccc1C(=O)N1CCC(CCOc2cccc(F)c2)CC1,-1,13
Cc1cc2oc(=O)cc(-c3cc4ccccc4o3)c2cc1O,3,6
Cc1nn(CCCC(=O)NCc2ccco2)c(C)c1[N+](=O)[O-],-6,1
O=C(Nc1cccc(-c2ccc(N3CCCC3)nn2)c1)c1cc(-c2cccs2)[nH]n1,1,99*
Cc1cc2c(N3CCC(C(=O)Nc4ccc(F)c(F)c4)CC3)nccc2s1,-2,5
Cc1cccc(-n2c(CN3CCN(C(=O)NCC(C)C)CC3)nc3cccnc32)c1,2,5
Cc1ccc(C(=O)Nc2c3c(nn2-c2cccc(C)c2C)CSC3)cc1[N+](=O)[O-],4,6
COc1ccc(C2=NC3(CCNCC3)NC(c3cc(Br)ccc3O)C2)cc1 (centres undefined),-2,71*
Cc1ccc(O)c(CN2CCCn3cccc3C2c2cccc(O)c2)c1 (centres undefined),-4,100*
COc1cc(C(=O)Nc2cccc(NC(=O)c3ccccc3)c2)cc(OC)c1OC,-1,52*
O=C(c1ccsc1)N1CCCC(c2ccnc(Nc3cccc(F)c3)n2)C1 (centres undefined),-2,67*
CC(=O)N1CCc2cc(Br)cc(S(=O)(=O)NCCc3ccc(C)cc3)c21,-10,38
COc1ccc(-c2csc(Nc3ccc(Cl)cc3)n2)cc1F,5,95*
COCc1nnc(NC(=O)c2c(-c3ccccc3)noc2C)s1,-1,-1
CC(=O)c1ccc2c(c1)C1C=CCC1C(c1ccc(Cl)cc1Cl)N2 (centres undefined),6,37
CC1CCN(CC(O)COC2CCCC2)CC1 (centres undefined),-2,-1
O=C1NC(=O)/C(=C/c2ccccc2OCc2ccc([N+](=O)[O-])cc2)S1,-2,1
CC(=O)Nc1ccc(S(=O)(=O)NCCC2CCN(C(=O)c3ccccc3)CC2)cc1,0,39
CCN(CC)C(=O)C1CCN(c2nc3ccc(-c4cccs4)nc3s2)CC1,-1,64*
O=C(NCCc1cccs1)C1CCc2sc(C(=O)N3CCCCC3)cc2C1 (centres undefined),-1,3
Cc1[nH]c2ccccc2c1SCc1nnc(SCC(=O)Nc2ccccc2)n1C,-10,/
CC1=CC(=O)C(C(C)C)=CC1=NC(=O)c1ccc(C)cc1,-1,60*
SMILES,Pf apPOL block,mHTT-CaM PPI inh
CSc1nnc2c(n1)OC(/C=C/c1ccco1)Nc1ccc(Br)cc1-2 (centres undefined),-3,92*
Cc1ccc(/C=C2\N=C(c3ccc(Cl)cc3Cl)OC2=O)o1,-1,3
Oc1c(C(Nc2ccccn2)c2ccccc2F)ccc2cccnc12 (centres undefined),-1,100*
Cc1scc2nc(C(=O)N3CCC(C)CC3)nc(N(C)C)c12,-8,22
O=S(=O)(Cc1ccccc1)Nc1nc2ccccc2s1,3,0
COc1ccc([C@H]2C=C3CNS(=O)(=O)[C@H]3C[C@H]2OC(=O)c2ccc(Cl)cc2)cc1,-6,60*
CCOc1c(C)cc(-c2ncccc2O)cc1C,0,-1
Cc1nn(C)c2c(=O)n(CC(=O)NCc3ccc(F)cc3Cl)ccc12,-1,-5
O=C1CCCC2=C1C(c1ccc(F)cc1)n1nc(SCc3ccccc3F)nc1N2 (centres undefined),-5,4
COc1cccc(-c2nc(-c3ccsc3)c(-c3ccccc3)[nH]2)c1OC,-5,44
NS(=O)(=O)c1cc2c3c(c1)C1C=CCC1C(c1ccc([N+](=O)[O-])cc1)N3CC1CC=CC21 (centres undefined),-8,63*
CC1CCCCN1C(=O)c1cn(-c2ccc(Cl)cc2)c(=O)c2ccccc12 (centres undefined),-5,1
Cc1ccc(NC(=O)c2c(-c3c(Cl)cccc3Cl)noc2C)c([N+](=O)[O-])c1,6,19
O=C(NC1CCCC1)N1CCCN(C2CCN(Cc3ccccc3)C2=O)CC1 (centres undefined),8,5
COc1ccc(-c2sc3ccc(OC)cc3c2-c2ccc(SC)cc2)cc1,-7,-17
CCCN1CCc2nc(Nc3ccccc3OC)ncc2C1,96*,1
COc1cc(OC)c2c(c1C(CCN1CCCC1)c1ccc(N(C)C)cc1)OC(=O)CC2c1ccc(N(C)C)cc1 (centres undefined),-10,100*
Cc1nc(CCNC(=O)C2CCCN2S(=O)(=O)c2ccccc2C)cs1 (centres undefined),-5,-7
CCc1c(C)c(C#N)c2nc3ccccc3n2c1NCCCN(C)C,60*,-4
CN(C)c1ccc(C=CC(=O)C2=C(O)c3ccccc3C2=O)cc1,-125,33
Cc1cccc(-n2nc3c(c2NC(=O)C2CCCC2)CSC3)c1C,-5,23
CCOC(=O)c1cccc(NC(=O)N2CCC3(CC2)Nc2ccccc2-n2cccc23)c1,-5,66*
CC(=O)N1CCC(n2c(C)nc(C(=O)Nc3ccc(Oc4ccccc4)cc3)c2C)CC1,-2,52*
O=C(Cn1cnc2sc3c(c2c1=O)CCCC3)NCc1ccco1,-3,10
CN1/C(=C/C(=O)c2ccc(Cl)cc2)Sc2ccccc21,3,-21
SMILES,Pf apPOL block,mHTT-CaM PPI inh
CC(C)(C)c1cc(CCC(=O)NNC(=S)NC(=O)c2ccccc2)cc(C(C)(C)C)c1O,-271,58*
CCCc1c(C(=O)ON=C(N)c2ccc(C(C)(C)C)cc2)cnn1-c1ccc(Cl)cc1,3,/
Oc1cccc2ccc(Cl)nc12,/,-4
CC(C)CSc1ncnc2c1sc1nc(N3CCOCC3)c3c(c12)CC(C)(C)OC3,-7,-5
COc1ccccc1NC(=O)N1CCCC(C)(C(=O)NCc2ccccc2C)C1 (centres undefined),2,6
COc1ccc(NC(=O)c2sc3nc(-c4ccccc4)cn3c2C)c(OC)c1,-1,5
COC(=O)C1CN(Cc2ccc(F)cc2)CCS(=O)(=O)N1Cc1ccc(C(F)(F)F)cc1 (centres undefined),-3,69*
O=[N+]([O-])c1cc([N+](=O)[O-])c2cccnc2c1Nc1ccc(O)cc1,0,75*
COc1ccc(C=C2Oc3c(ccc(O)c3CN3CCOCC3)C2=O)cc1OC,-14,2
CC(C)c1ccc(N2CCN(CC(=O)Nc3ccc(-n4cnnn4)cc3)C2=O)cc1,-3,-4
O=C1Nc2ccc(Br)cc2/C1=C/c1ccccc1,-6,48
Cc1ccnc(N2CCCC(C(=O)N3CCN(c4cc(Cl)ccc4C)CC3)C2)n1 (centres undefined),-5,90*
Cc1cc(I)c2c(c1)C1C=CCC1C(C(=O)O)N2 (centres undefined),-3,81*
O=C(Nc1ccccc1)N1CCCC(OCc2cccc(F)c2)C1 (centres undefined),-2,-11
O=S(=O)(O)c1cccc2cccnc12,-1,0
Cc1cc(C)c(NC(=O)C2Oc3ccccc3NC2=O)c(C)c1 (centres undefined),4,-7
O=[N+]([O-])c1cc([N+](=O)[O-])c2cccnc2c1N1CCOCC1,5,20
O=C(Nc1cccc2nsnc12)c1ccc(-n2cccn2)nn1,3,-10
CN(CC(=O)N1N=C(c2cccs2)CC1c1ccccc1Cl)C(=O)C1CCC1 (centres undefined),3,26
